Consider 30 compounds from PubChem BioAssay (EPA / NIEHS).

Several values for one entry are separate records, joined by “and”; a condition that tells them apart may be missing. Equal values may be shown once. Results filed as inconclusive are left out. Activity calls are given as the source filed them. The calls were made as follows: active = hit-call score of the fitted dose curve at least 0.9, where 1 is the maximum; inconclusive = response in the unintended direction; inactive = score below 0.9.

Experiment [1] addresses Peroxisome proliferator-activated receptor gamma (Homo sapiens) (UniProt P37231). Briefly: ATG_PPARg_TRANS: Attagene TRANS-FACTORIAL HepG2 Assay for human Peroxisome Proliferator-activated Receptor-gamma (PPARg) (AID 2283007). The method, boiled down: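 HepG2 cells are transiently transfected with GAL4-UAS reporter units driven by chimeric NR-Gal4 fusions and dosed for 24 h. Reporter mRNA is quantified by RT-PCR, 6-FAM labelling, HpaI digestion and capillary electrophoresis. Induction is scored against DMSO.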

In experiment [2] the target is human RAR-related Orphan Receptor beta (RORb), RORB (gene 6096) (UniProt Q92753). Briefly: ATG_RORb_TRANS: Attagene TRANS-FACTORIAL HepG2 Assay for human RAR-related Orphan Receptor beta (RORb) (AID 2283010). An outline of the steps:
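HepG2 cells transiently transfected with GAL4-UAS reporter units expressing chimeric NR-Gal4 protein; reporter mRNA measured 24 h after dosing by RT-PCR, 6-FAM labelling and capillary electrophoresis. Gain-of-signal fitted relative to DMSO baseline.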

The target of experiment [3] is human RAR-related Orphan Receptor gamma (RORg), RORC (gene 6097) (UniProt P51449). Briefly: ATG_RORg_TRANS: Attagene TRANS-FACTORIAL HepG2 Assay for human RAR-related Orphan Receptor gamma (RORg) (AID 2283011). The method, boiled down: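 Chimeric RORg-Gal4 transactivation in transfected HepG2; 24 h exposure; RT-PCR/capillary electrophoresis readout of reporter mRNA, DMSO baseline.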

Experiment [4] has as its target Retinoic acid receptor RXR-alpha (Homo sapiens) (UniProt P19793). Briefly: ATG_RXRa_TRANS: Attagene TRANS-FACTORIAL HepG2 Assay for human Retinoid X Receptor alpha (RXRa) (AID 2283012). An outline of the steps: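 HepG2 cells transiently transfected with GAL4-UAS reporter units and chimeric RXRa-Gal4 protein, treated 24 h. Reporter mRNA measured by RT-PCR, fluorescent labelling, HpaI digestion and capillary electrophoresis. Induction fitted against DMSO.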

Experiment [5] has as its target Nuclear receptor subfamily 1 group I member 2 (Homo sapiens) (UniProt O75469). Briefly: ATG_PXR_TRANS: Attagene TRANS-FACTORIAL HepG2 Assay for human Pregnane X Receptor (PXR) (AID 2283008). An outline of the steps: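 Fluorescence intensity of FAM-labelled, HpaI-digested reporter amplicons, separated by capillary electrophoresis, quantifies induction. HepG2 cells with PXR-Gal4 trans-reporter system were exposed 24 h; DMSO defines baseline.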

Experiment [6] addresses human Retinoic Acid Receptor gamma (RARg), RARG (gene 5916) (UniProt P13631). Briefly: ATG_RARg_TRANS: Attagene TRANS-FACTORIAL HepG2 Assay for human Retinoic Acid Receptor gamma (RARg) (AID 2283009). An outline of the steps:
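HepG2 transiently transfected with GAL4-UAS reporter units and chimeric NR-Gal4 constructs; 24 h compound exposure. Reporter mRNA quantified by RT-PCR, FAM labeling, HpaI digestion and capillary electrophoresis; gain-of-signal versus DMSO.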

Sequence of human RAR-related Orphan Receptor beta (RORb), RORB (gene 6096) (Q92753 whole entry, looked up, the tested form may be a part): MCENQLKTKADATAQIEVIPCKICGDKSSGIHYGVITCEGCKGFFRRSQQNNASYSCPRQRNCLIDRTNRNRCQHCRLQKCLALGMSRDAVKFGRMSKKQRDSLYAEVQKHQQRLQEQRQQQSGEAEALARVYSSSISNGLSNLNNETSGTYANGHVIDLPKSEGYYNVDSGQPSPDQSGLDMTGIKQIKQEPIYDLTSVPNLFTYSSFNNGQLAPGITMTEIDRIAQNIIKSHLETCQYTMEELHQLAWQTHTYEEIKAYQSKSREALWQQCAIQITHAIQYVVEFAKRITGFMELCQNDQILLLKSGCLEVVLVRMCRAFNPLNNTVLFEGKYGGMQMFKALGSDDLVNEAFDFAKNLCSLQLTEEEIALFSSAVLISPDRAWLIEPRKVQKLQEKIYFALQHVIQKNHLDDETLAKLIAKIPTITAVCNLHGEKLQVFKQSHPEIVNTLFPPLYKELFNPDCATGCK
Sequence of human Retinoic Acid Receptor gamma (RARg), RARG (gene 5916) (P13631 whole entry, looked up, the tested form may be a part): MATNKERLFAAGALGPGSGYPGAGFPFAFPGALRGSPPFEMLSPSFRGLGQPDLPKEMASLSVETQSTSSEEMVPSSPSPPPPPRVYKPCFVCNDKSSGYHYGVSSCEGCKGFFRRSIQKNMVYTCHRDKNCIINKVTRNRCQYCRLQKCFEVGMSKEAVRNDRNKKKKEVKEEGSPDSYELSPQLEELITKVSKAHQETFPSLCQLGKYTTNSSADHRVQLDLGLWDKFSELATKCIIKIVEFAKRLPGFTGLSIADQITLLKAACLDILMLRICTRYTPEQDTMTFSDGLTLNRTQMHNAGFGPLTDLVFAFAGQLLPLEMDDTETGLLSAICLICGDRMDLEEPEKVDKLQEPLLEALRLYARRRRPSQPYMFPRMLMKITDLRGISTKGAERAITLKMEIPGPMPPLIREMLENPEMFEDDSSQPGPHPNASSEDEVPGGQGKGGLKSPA
Sequence of human RAR-related Orphan Receptor gamma (RORg), RORC (gene 6097) (P51449 whole entry, looked up, the tested form may be a part): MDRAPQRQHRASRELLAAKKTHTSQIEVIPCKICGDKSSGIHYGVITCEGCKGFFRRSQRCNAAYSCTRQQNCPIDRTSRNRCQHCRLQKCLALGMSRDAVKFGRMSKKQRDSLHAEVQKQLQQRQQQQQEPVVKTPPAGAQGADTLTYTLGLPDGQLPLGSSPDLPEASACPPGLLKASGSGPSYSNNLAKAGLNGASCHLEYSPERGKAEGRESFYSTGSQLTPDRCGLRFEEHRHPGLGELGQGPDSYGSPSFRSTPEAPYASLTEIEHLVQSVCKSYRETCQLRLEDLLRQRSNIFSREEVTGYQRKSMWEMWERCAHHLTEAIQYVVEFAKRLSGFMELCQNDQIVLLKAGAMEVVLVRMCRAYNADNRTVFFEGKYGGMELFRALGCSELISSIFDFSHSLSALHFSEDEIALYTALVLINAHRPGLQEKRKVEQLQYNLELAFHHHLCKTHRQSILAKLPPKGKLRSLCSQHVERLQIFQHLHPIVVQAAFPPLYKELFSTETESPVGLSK
Sequence of Retinoic acid receptor RXR-alpha (Homo sapiens) (P19793 whole entry, looked up, the tested form may be a part): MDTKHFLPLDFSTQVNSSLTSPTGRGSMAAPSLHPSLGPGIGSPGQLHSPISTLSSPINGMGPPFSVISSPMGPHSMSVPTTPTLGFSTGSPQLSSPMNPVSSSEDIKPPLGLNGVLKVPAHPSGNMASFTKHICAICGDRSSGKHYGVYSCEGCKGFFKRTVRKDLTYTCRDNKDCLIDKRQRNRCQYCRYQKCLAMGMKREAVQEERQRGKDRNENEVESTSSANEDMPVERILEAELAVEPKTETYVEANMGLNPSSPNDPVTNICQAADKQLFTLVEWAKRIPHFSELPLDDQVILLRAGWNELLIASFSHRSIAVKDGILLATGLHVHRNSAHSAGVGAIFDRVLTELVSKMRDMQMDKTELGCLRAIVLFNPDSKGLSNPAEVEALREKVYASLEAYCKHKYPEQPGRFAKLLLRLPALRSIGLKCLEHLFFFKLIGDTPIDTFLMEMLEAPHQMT
Sequence of Nuclear receptor subfamily 1 group I member 2 (Homo sapiens) (O75469 whole entry, looked up, the tested form may be a part): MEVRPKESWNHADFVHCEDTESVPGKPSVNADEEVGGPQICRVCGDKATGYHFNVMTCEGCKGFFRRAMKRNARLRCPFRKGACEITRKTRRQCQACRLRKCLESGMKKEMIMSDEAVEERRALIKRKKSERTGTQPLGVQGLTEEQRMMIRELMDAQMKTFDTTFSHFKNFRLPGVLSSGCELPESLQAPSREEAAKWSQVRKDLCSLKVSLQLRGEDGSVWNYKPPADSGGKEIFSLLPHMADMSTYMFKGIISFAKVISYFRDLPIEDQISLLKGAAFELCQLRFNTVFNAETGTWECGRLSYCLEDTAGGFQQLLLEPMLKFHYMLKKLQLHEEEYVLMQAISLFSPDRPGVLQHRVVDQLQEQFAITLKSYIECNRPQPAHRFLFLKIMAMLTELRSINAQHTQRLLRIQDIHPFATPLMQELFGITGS
Sequence of Peroxisome proliferator-activated receptor gamma (Homo sapiens) (P37231 whole entry, looked up, the tested form may be a part): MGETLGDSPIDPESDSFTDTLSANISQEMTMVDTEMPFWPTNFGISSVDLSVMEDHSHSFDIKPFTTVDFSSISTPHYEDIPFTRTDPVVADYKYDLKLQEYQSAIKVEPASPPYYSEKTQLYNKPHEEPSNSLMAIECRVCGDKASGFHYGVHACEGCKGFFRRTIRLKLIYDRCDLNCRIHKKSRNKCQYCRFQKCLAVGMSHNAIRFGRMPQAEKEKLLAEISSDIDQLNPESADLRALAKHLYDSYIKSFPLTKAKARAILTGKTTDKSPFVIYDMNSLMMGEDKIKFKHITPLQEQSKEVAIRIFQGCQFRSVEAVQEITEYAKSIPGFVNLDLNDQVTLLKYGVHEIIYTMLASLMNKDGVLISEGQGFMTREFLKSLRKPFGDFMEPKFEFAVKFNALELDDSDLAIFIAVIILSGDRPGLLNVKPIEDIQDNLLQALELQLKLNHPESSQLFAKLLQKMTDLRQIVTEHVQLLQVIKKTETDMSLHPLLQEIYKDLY

Consider `FC(OC(F)(F)C(F)(F)C(F)(F)F)C(F)(F)F` (stereo unspecified), for which the compound was called inactive in experiment [1], in experiment [2], in experiment [3] and in experiment [4].
As to `C[C@]12CC[C@@H]3c4ccc(O)cc4CC[C@H]3[C@@H]1CC[C@@H]2OC(=O)CCC1CCCC1`, the outcome in experiment [5], in experiment [3] and in experiment [4] was inactive.
`CCCCCCCCCCCC(=O)NCCCN(C)C`: the compound was called inactive in experiment [5] and in experiment [4].
For the compound `NC(C(F)(F)F)C(F)(F)F`, the call in experiment [5] was inactive.
On to `CCCCCCOC(=O)c1ccc(O)cc1`, for which the AC50 in experiment [1] is 23.2 µM (active). In addition, the compound was classed as inactive in experiment [6] and in experiment [4].
As to `CCOC(=O)c1nc(C(Cl)(Cl)Cl)n(-c2ccc(Cl)cc2Cl)n1`, the values for the AC50 in experiment [1] and in experiment [5] were 40.4 µM (active) and 7.68 µM (active), respectively. Besides, in experiment [4], the result was inactive.
Regarding `CCCCCCc1ccc(N)cc1`, the call in experiment [1], in experiment [5] and in experiment [4] was inactive.
With `CCC(=O)C=Cc1ccc(OC)cc1`, the AC50 in experiment [1] was 24.6 µM (active). Moreover, the compound was called inactive in experiment [5] and in experiment [4].
`C/C=C/C(=O)C1=C(C)CCCC1(C)C`: the AC50 in experiment [1] is 64.7 µM (active); in experiment [5], 19.8 µM (active). Also, the outcome in experiment [3] and in experiment [4] was inactive.
As for `CCOC=C(C(=O)OCC)C(=O)OCC`, the result in experiment [1] and in experiment [4] was inactive.
With `NCc1cccc(CN)c1`, the result in experiment [1], in experiment [5], in experiment [3] and in experiment [4] was inactive.
On to `FCOC(C(F)(F)F)C(F)(F)F`, for which the compound was called inactive in experiment [6], in experiment [2] and in experiment [4].
On to `O=C(O)c1cccc(C(=O)O)n1`, for which the compound was classed as inactive in experiment [4].
Take `COc1ccc(C#N)cc1`: the outcome in experiment [1], in experiment [6] and in experiment [2] was inactive.
Regarding `c1ccc2c(c1)CCC2`, the call in experiment [3] and in experiment [4] was inactive.
Turning to `COC(=O)C(F)(F)C(F)(F)C(F)(F)F`, the outcome in experiment [1] and in experiment [4] was inactive.
For the compound `NNc1nc(-c2ccc([N+](=O)[O-])cc2)cs1`, the AC50 in experiment [1] was 5.61 µM (active). The outcome in experiment [5] and in experiment [4] was inactive.
Regarding `CCCCCCCCC(C)=O`, the outcome in experiment [3] and in experiment [4] was inactive.
As to `COc1cc([N+](=O)[O-])ccc1N`, the result in experiment [5] and in experiment [4] was inactive.
With `C=CC(F)(F)C(F)(F)C(F)(F)C(F)(F)F`, the compound was called inactive in experiment [1] and in experiment [4].
Turning to `CC(=O)Nc1ccc(S(N)(=O)=O)cc1`, the compound was called inactive in experiment [6], in experiment [2] and in experiment [4].
In the case of `O=C1OC(=O)c2cc(-c3ccc4c(c3)C(=O)OC4=O)ccc21`, the outcome in experiment [5] and in experiment [2] was inactive.
`NNC(=O)CCCCC(=O)NN`: the result in experiment [2] and in experiment [4] was inactive.
With `CCCCCCCCCC=CCC1CC(=O)OC1=O` (stereo unspecified), in experiment [3], the compound was classed as inactive.
In the case of `Cc1cc(C(C)(C)C)c(O)c(C(C)(C)C)c1`, the outcome in experiment [1] was inactive. The half-maximal activity concentration (AC50) in experiment [4] is 15.6 µM (active) and 865 nM (active).
As for `CCN(CC)CC`, the outcome in experiment [5], in experiment [3] and in experiment [4] was inactive.
With `CC(C)(C)c1ccc(CCC=O)cc1`, the compound was called inactive in experiment [1], in experiment [3] and in experiment [4]. Also, the AC50 in experiment [5] was 29.3 µM (active).
Consider `O=C1Cc2ccccc2N1c1c(Cl)cccc1Cl`, for which the compound was called inactive in experiment [1] and in experiment [4]. Moreover, the AC50 in experiment [5] is 0.517 µM (active).
As for `COc1ccccc1NC(=O)c1cc2ccccc2cc1O`, the AC50 in experiment [1] is 8.06 µM (active). Besides, the compound was called inactive in experiment [6].
For `Cc1ccccc1C(OCCN(C)C)c1ccccc1` (stereo unspecified), the compound was classed as inactive in experiment [6] and in experiment [4].
